Screening data (PubChem BioAssay)
Compounds with a hit are over-represented: about 4.1% of the library has one in this group of screens.
DAX1 inh-1 – inhibits human nuclear receptor DAX1. inhibition, % at 6.75 µM. HEK293 Gal4-DAX1 luciferase reporter, luminescence. actives 0.99% (n = 340,000);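 active means inhibition above the mean over all tested compounds plus 3 SD, cut at about 4.2% in these data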;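 further: 0% = DAX1-transfected cells with DMSO and 100% = empty-vector control cells with DMSO; inhibition shows as a rise in luminescence from relieved DAX1 repression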
Target sequence (P51843 207-470 limits assumed): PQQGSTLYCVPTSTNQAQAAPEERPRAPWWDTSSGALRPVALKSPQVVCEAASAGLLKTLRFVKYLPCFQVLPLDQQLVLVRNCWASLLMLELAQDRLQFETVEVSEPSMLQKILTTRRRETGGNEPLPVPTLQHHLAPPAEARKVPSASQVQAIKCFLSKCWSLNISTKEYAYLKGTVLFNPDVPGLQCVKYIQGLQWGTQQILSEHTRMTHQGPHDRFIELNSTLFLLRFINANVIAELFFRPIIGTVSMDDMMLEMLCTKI
DAX1 inh-2 – inhibitors of DAX1 repression of SF-1 activated StAR promoter; HEK293T StAR-luciferase reporter, SF-1/DAX-1 repression relief; inhibition, % at 6.8 µM; actives 1.1% (n = 370,000); AID 652010;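 active means inhibition above the mean over all tested compounds plus 3 SD, cut at about 3.6% in these data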;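 further: 0% = DAX-1 cells with DMSO and 100% = cells lacking DAX-1 with DMSO; higher inhibition means more luminescence from relief of DAX-1 repression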
hgDAF12 agonist – agonists of H. glycines DAF-12 nuclear receptor | HEK293 GAL4-hgDAF12 UAS-luciferase reporter, agonist luminescence; normalized to butyrate control | activation, % at 6.8 µM | actives 1.8% (n = 370,000) | AID 687014;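 active means activation above a cutoff set at the mean of all screened compounds plus 3 SD, cut at about 10% in these data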;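 further: 0% = DMSO wells and 100% = sodium butyrate wells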
hcDAF12 agonist – activators of H. contortus DAF-12 nuclear receptor | actives 1.4% (n = 370,000) | activation, % at 6.8 µM | HEK293 hcDAF-12 lit1-tk-luc reporter, luminescence; 0% DMSO, 100% Δ7-dafachronic acid | AID 652067;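 active means activation above the mean of all tested compounds plus 3 SD, cut at about 5.5% in these data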;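 further: 100% = response to 3 µM Δ7-dafachronic acid high control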
ssDAF-12 act – activates DAF-12 receptor from parasite S. stercoralis | activation, % at 6.8 µM | HEK293 ssDAF-12/GRIP1 lit1-tk-luc reporter, luminescence; % of 3 µM dafachronic acid response | actives 1% (n = 370,000);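 active means activation above the mean over all tested compounds plus 3 SD, cut at about 0.9% in these data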;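 further: 0% = DMSO-only wells and 100% = 3 µM delta7-dafachronic acid wells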
* = called active by the depositor; . = no result given.

SMILES	DAX1 inh-1	DAX1 inh-2	hgDAF12 agonist	hcDAF12 agonist	ssDAF-12 act
CC(=O)O[C@@H](C[C@@H](C)C1=C2C[C@H](O)C3[C@@]4(C)CCC(=O)C(C)(C)C4CC[C@]3(C)[C@@]2(C)CC1)[C@H]1OC1(C)C (some centres undefined)	0	-1	5	0	-1
O=C(Nc1ccc(Br)c(Cl)c1)c1ccco1	4	1	11*	4	0
Cc1cccc(C)c1NC(=O)NC1(C(=O)NCc2ccncc2)CCCCC1	0	0	2	-1	-1
O=C(Cn1nnc2ccccc21)NCc1ccccc1	3	1	11*	3	-1
O=C(NCC1CCN(Cc2ccc(Cl)cc2)CC1)C1CCCN(c2ncnc3c2nc2n3CCCCC2)C1 (centres undefined)	-2	-1	-9	-3	-2
COc1ccc(F)cc1S(=O)(=O)NCC(c1ccco1)N1CCc2ccccc2C1 (centres undefined)	-2	-1	0	0	0
CN(CC(O)COCc1cccs1)C1CCCCC1 (centres undefined)	3	0	12*	-1	-1
COc1ccc(C(=O)Nc2cccc(C)c2)cc1	0	4.0*	11*	3	0
COc1cccc(-c2ccc3c(c2)O[C@@H](CN(C)C(=O)C2CCOCC2)[C@H](C)CN([C@H](C)CO)S3(=O)=O)c1	1	-1	2	-2	-1
Brc1ccc(CN2CCN(c3ncc(Cc4ccccc4)cn3)CC2)cc1	.	-3	-1	-3	-1
COc1cc(/C=C(/C(=O)c2cccs2)c2nc3ccccc3[nH]2)ccc1O	-2	-3	11*	2	-1
Nc1nc2ccccc2n1/N=C/c1ccc(Br)cc1	1	2	12*	3	0
CCOC(=O)N1CCN(C(=S)NC(C)(C)C)CC1	5.2*	1	2	-1	-1
CC1=NC(=O)C(N=Nc2ccccc2)N1c1ccccc1 (centres undefined)	4.6*	1	4	5	1
CS(=O)(=O)NN1C(=O)c2ccccc2NC1c1c[nH]c2ccccc12 (centres undefined)	0	0	3	6.2*	0
COc1cccc(CNC(=O)[C@H]2CCCN2C(=O)C2CCCN2C(=O)c2ccc(OC)c(F)c2)c1 (some centres undefined)	.	0	0	-1	-1
COc1ccc(/C=N\Nc2ccccn2)c(OC)c1	2	2	11*	5	1
Cc1ccc(-n2[nH]c(C)c(C=NC34CN5CN(CN(C5)C3)C4)c2=O)cc1C	2	1	1	-1	-1
COC(=O)[C@]12C[C@H](CC(=O)N3CCSCC3)C(=O)N(Cc3ccc(Cl)cc3Cl)C1=C[C@H](COCc1ccccc1)O[C@@H]2C	.	0	1	0	-2
Cc1ccnc(NC(=O)Nc2ccc3c(c2)OCO3)c1	2	3	12*	2	-1
O=C(/C=C/c1ccco1)NC(=S)Nc1ccccn1	5.9*	2	8	0	0
Cc1c(C(=O)OCCOc2ccc(Br)cc2)sc(=S)n1C	-1	0	1	-3	-2
CC(=O)Nc1ccc(NC(=O)CCCc2c[nH]c3ccccc23)cc1	5.0*	0	-1	0	-1
CCCCCCCCN1C(=O)[C@H](CC(=O)N2CCCC2)C[C@@]2(C(=O)OCC)CCCC=C12	.	-3	-1	-3	-2
Cc1ccc(Cl)c2c1=NC(=O)C=2c1[nH]c(=S)[nH]c1O	0	-1	1	0	0
SMILES	DAX1 inh-1	DAX1 inh-2	hgDAF12 agonist	hcDAF12 agonist	ssDAF-12 act
CC(C)CC(=O)N1CCN(C(=O)c2ccco2)CC1	-2	1	2	5.7*	-1
COc1ccc(C(=O)NCCCc2ccccc2)cc1	.	2	11*	2	0
Cc1ccc(-c2nnc(SCC#CCOC(=O)c3cccs3)o2)cc1	-1	0	3	1	-1
COc1cc(/C=N/OCC(=O)NC2CCCCC2C)ccc1OCc1ccc(Cl)cc1 (centres undefined)	3	4.2*	11*	2	0
O=C(O)c1ccc2cccnc2n1	-1	-1	1	0	1.3*
CCC(=O)NC(Cc1ccccc1)c1nc2ccccc2[nH]1 (centres undefined)	4.2*	0	-3	1	0
CC1(C(=O)OCC(=O)Nc2ccc(S(=O)(=O)N3CCOCC3)cc2)CC1(Cl)Cl (centres undefined)	-2	-2	-1	0	-1
CN(CC(=O)Nc1cccc(F)c1)C(=O)CNS(=O)(=O)c1ccc(N(C)C)c([N+](=O)[O-])c1	4.4*	-1	3	0	-1
Cc1ccc(NC(=O)[C@@H]2O[C@H](CO)[C@@H](O)[C@H]2O)cc1C(F)(F)F	.	0	1	-1	-1
Cc1cc(NCCCN2CCOCC2)n2ncc(-c3ccccc3)c2n1	2	3	11*	6.0*	1.3*
CN(Cc1ccc(Cl)cc1Cl)C(=O)CCNC(=O)c1ccco1	1	2	-1	-1	-1
COc1ccc(O)c(-c2cc(-c3cccc(Br)c3)n[nH]2)c1	0	0	6	3	0
O=C(Cc1ccc(Br)cc1)Nc1ccc(S(=O)(=O)N2CCCC2)cc1	0	-3	0	-2	-1
Cc1ccc(N(CC(=O)NC(C)C)C(=O)CCC(=O)Nc2nccs2)cc1C	1	0	-2	-1	-1
Cc1ccc2c(c1)Oc1ccccc1C=C2C(=O)O	4.3*	1	-1	1	-1
O=S(=O)(O)c1ccc(N=Nc2ccccc2)cc1	0	0	0	-2	-1
NC(=O)CCCn1c(C(=O)c2ccc(Cl)cc2)c2ccc(C(F)(F)F)cc2[n+]1[O-]	0	0	-1	5	1.2*
COc1ccc(-c2nc3ncccc3n2O)cc1	2	0	2	-1	-1
CCOC(=O)c1c(S(=O)(=O)Nc2ccccn2)c(C)n(C)c1C	0	0	1	-2	-1
COc1cc(O)ccc1C(=O)CCc1ccc(O)cc1	-2	0	-1	-3	-2
O=C(NCCN1CCC(n2c(=O)[nH]c3ccccc32)CC1)c1cccc(Cl)c1	.	0	19*	-1	-1
Cc1ccc2c(c1)CCCN2C(=O)Nc1ccc2c(c1)OCO2	0	2	12*	4	1.6*
c1csc(-c2noc(CN3CCOCC3)n2)c1	4.7*	0	2	2	-1
COc1cccc(-c2nnc(N)o2)c1	0	1	1	1	-1
COC(=O)[C@H]1[C@H]2C[C@@H]3c4[nH]c5cc(OC)ccc5c4CCN3C[C@H]2C[C@@H](OC(=O)c2cc(OC)c(OC)c(OC)c2)[C@@H]1OC	0	0	-4	-1	-1
C=CCN=C1NC(c2cccc(F)c2)C(C(=O)OC)=C(C)N1C (centres undefined)	.	0	1	-2	-1
